Assay outcomes deposited in PubChem BioAssay by several laboratories.
A selection: hits, their analogues and other compounds. The true share with any hit is near 2.1%.
TPT1 inhibitor: C. albicans TPT1 enzyme inhibition; hit rate 0.81% among 300,000; inhibition, % at 5 µM; recombinant caTPT1, FP RNA substrate dephosphorylation; AID 1962;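 active = inhibition above the mean of all tested compounds plus 3 SD, set per screening campaign, cut at about 24% in these data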
HNF4A DNA FP: change in binding of human HNF4 alpha to DNA | P41235 | HNF4a-FITC DNA binding, fluorescence polarization, 1 h | activity change, % at 10 µM | hit rate 0.3% among 360,000 | AID 1224865; in the data active = activity change above about 30%, passing the limit was not always enough
Myeloid diff MLP: promotes myeloid progenitor differentiation; hit rate 1% among 360,000; ER-HoxA9 myeloid progenitors, lysozyme-GFP differentiation, flow cytometry; AID 624256; calls only at 10 µM;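 active = normalized GFP-positive differentiation at or above the plate's own cutoff, the solvent-only control mean plus 3 SD; inconclusive = no clear call, values can overlap the other calls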;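 note: cells exposed to compound for four days before flow analysis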
Rpn11 inh: inhibitors of human proteasome Rpn11; human 26S proteasome, Ub4-pepOG fluorescence polarization; 20S core pre-blocked with epoxomicin; inhibition, % at 20 µM; hit rate 0.59% among 360,000;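 active = inhibition at 20 µM, scaled to each plate's controls, above about 33%, limit read from the data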
Target sequence (O00487 whole entry, looked up): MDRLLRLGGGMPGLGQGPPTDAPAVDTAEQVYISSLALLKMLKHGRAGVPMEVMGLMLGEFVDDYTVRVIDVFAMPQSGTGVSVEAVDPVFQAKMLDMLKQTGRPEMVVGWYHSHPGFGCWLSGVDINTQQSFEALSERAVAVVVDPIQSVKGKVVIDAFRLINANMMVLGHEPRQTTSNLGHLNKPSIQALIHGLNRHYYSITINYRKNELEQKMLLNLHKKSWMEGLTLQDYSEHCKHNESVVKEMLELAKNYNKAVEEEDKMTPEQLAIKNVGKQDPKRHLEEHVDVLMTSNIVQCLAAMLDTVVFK
Myeloid diff: myeloid differentiation induction. shares compounds with Myeloid diff MLP. hit rate 2% among 2,300. calls only. ER-HoxA9 myeloid progenitors, GFP/Mac1 double-positive flow;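 active = share of green or green-and-red cells above 9 and 9% in run 1 or 4 and 3% in run 2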
GFP autofluor: compound fluorescence in myeloid differentiation counter-screen; shares compounds with Myeloid diff MLP; ER-HoxA9 myeloid progenitors, no estrogen, GFP autofluorescence flow cytometry; vehicle wells 0%, positive control 100%; fluorescence response, % (test concentration not listed); hit rate 7.4% among 2,300;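 active = over 5% cells positive for green fluorescent reporter, or over 2% positive for both it and APC stain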
Large screens that a line does not name were inactive (follow-up assays come after a bar, where shown).

OC(CNCCCN1CCCCC1)COc1ccccc1 (stereo not given)	Myeloid diff MLP active | Myeloid diff inactive | GFP autofluor inactive
COCCCNC(=O)C1CCC(=O)N(c2ccc3c(c2)OCO3)C1c1ccc(OC)cc1 (stereo not given)	none | Myeloid diff inactive | GFP autofluor inactive
CCn1c(O)c(/C=C/C=C/C=Nc2ccccc2)sc1=S	none
Cc1ccc2c(C)nc(/N=C(\N)NC(=O)N3c4ccccc4Sc4ccccc43)nc2c1	none
CCOC(=O)Nc1nc(C)c(C(=O)c2ccc(Cl)cc2)s1	none | Myeloid diff inactive | GFP autofluor inactive
CCCCNS(=O)(=O)c1ccc2nc(-c3cccnc3)cc(C(=O)NCC(OC)OC)c2c1	none
Cc1ccsc1CN(C)CC(=O)NCC(=O)Nc1ccc(F)cc1	none (no result: TPT1 inhibitor)
C[C@H](CO)N1C[C@H](C)[C@H](CN(C)S(=O)(=O)c2cccs2)OCc2cnnn2CCCC1=O	none (no result: TPT1 inhibitor)
Cc1c(O)ccc(/C=N/Nc2nc(-c3cccnc3)nc3ccccc23)c1O	none
CC1(C)NC(=O)N(CCCCOc2ccc(Cl)cc2)C1=O	none | Myeloid diff inactive | GFP autofluor inactive
CCN1C(=O)[C@H]2[C@@H](c3ccc(C(F)(F)F)cc3)N[C@]3(CCCN(CC4CCCCC4)C3=O)[C@H]2C1=O	Myeloid diff MLP active (no result: TPT1 inhibitor) | Myeloid diff inactive | GFP autofluor inactive
c1ccc(-c2nnc(SCc3nc4ccccc4[nH]3)n2Cc2ccco2)cc1	none
O=S(=O)(/N=C(/c1ccccc1)N1CCOCC1)c1ccc(Br)cc1	none
Cc1ccc(CN(C(=O)COc2ccc(C)c(C)c2)C2CCS(=O)(=O)C2)o1 (stereo not given)	none
CC(=O)Oc1cccc(/C=C2\C=C(c3ccc(C)cc3)OC2=O)c1	none
CCOC(=O)C1CCN(C(=O)CCc2nnc3ccc(NCc4ccco4)nn23)CC1	Myeloid diff MLP active | Myeloid diff inactive | GFP autofluor inactive
Cc1cc(OCC[N+]2(C)CCCCC2)nc2ccccc12	none | Myeloid diff inactive | GFP autofluor inactive
O=C(COC(=O)c1ccc(NS(=O)(=O)c2cccs2)cc1O)Nc1nc2ccccc2s1	none
Cc1ccc2c(c1)S/C(=C/c1ccc[n+](CCO)c1)N2C	none
CCn1cc(CN2CCC(C(=O)Nc3cccc(-c4cccc(F)c4)c3)CC2)cn1	none
CC[C@@]1(C(=O)OC)N[C@H](CN(C)C(=O)C2CCCCC2)[C@@H]2C(=O)N(C)C(=O)[C@@H]21	none (no result: TPT1 inhibitor) | Myeloid diff inactive | GFP autofluor inactive
Cc1c(Cc2ccccc2)sc(NC(=O)C(C)(C)C)c1C(N)=O	none
NC(=O)c1ccc(NC(=O)c2cccc(Oc3ccccc3)c2)cc1	none
CCN(CC)c1ccc(C(=O)OCC(=O)N2CCN(c3ccccc3)CC2)cc1	none
O=C(COc1ccc(C(=O)NCCN2CCOCC2)cc1)Nc1cccc(C(F)(F)F)c1	none
COc1ccc(N(C(=O)CNC(=O)c2cccs2)C(C(=O)NCC2CCCO2)c2ccccc2)cc1 (stereo not given)	none
O=C(Cc1c(F)cccc1Cl)Nc1nccs1	none
COc1ccc(N=C2S/C(=C\c3ccc(OCC(=O)O)cc3)C(=O)N2CCc2c[nH]c3ccccc23)cc1	none (no result: TPT1 inhibitor)
COc1ccc(Nc2nc(N)nc(CN3CCN(c4ccc(F)cc4)CC3)n2)cc1	none | Myeloid diff inactive | GFP autofluor inactive
N#Cc1c(SCC(=O)Nc2ccc(C(F)(F)F)cc2)sc2c(O)cc(=O)[nH]c12	none
COC(=O)c1ccc(CSc2nc3ccc(S(=O)(=O)N4CCOCC4)cc3[nH]2)cc1	none
CC(C(=O)NNS(=O)(=O)c1cccc(C(F)(F)F)c1)n1nnc(N2CCOCC2)n1 (stereo not given)	Myeloid diff MLP active | Myeloid diff inactive | GFP autofluor inactive
CC(C)c1nnc(NC(=O)Cn2nc(-c3ccc4c(c3)OCCO4)ccc2=O)s1	Myeloid diff MLP active | Myeloid diff inactive | GFP autofluor inactive
O=C(O)[C@@H]1Cc2ccccc2N1	Myeloid diff MLP active | Myeloid diff inactive | GFP autofluor 5.4
Cc1ccc(CNC(=O)COC(=O)c2nc(-c3ccccc3)oc2C)cc1	none (no result: TPT1 inhibitor) | Myeloid diff inactive | GFP autofluor inactive
COC(=O)COc1ccc(S(=O)(=O)Nc2ccc3c(c2)OCO3)cc1Cl	Myeloid diff MLP active | Myeloid diff inactive | GFP autofluor inactive
Cc1ccc(S(=O)(=O)Nc2ccccc2-c2ccccc2NS(=O)(=O)c2ccc(C)cc2)cc1	none
Cc1ccc(C2c3c(C)nn(-c4ccc([N+](=O)[O-])cc4)c3N=C3C(=O)Nc4ccccc4N32)cc1 (stereo not given)	none (no result: HNF4A DNA FP, Myeloid diff MLP, Rpn11 inh)
